Assay results as given in PubChem BioAssay AID624330 (Southern Research Specialized Biocontainment Screening …, 2012).
Among all 340,000 compounds or so, about 2,100 (0.62%) were called active.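 The calls were made as follows: active = first-screen hits whose inhibition reached a set limit at any dose in the follow-up dose series; inconclusive = inhibition above the set first-screen limit but never retested; inactive = the rest.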 Not all results are given here. Entries with a potency or affinity are not part of this list.

What follows are compounds tested against Rac GTPase-activating protein 1 (Homo sapiens) (UniProt Q9H0H5) (assay: blockers of MgcRacGAP-driven Rac1 GTP hydrolysis – biochemical, ADP Hunter fluorescence, primary and confirmatory, confirmation (AID 624330;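 also: fluorescence reports GDP produced by GAP-driven GTP hydrolysis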)). Conditions: MgcRacGAP-stimulated Rac1 GTP hydrolysis, at 30 µM, hits give high values, GST-tagged Rac1 F28L mutant substrate.
Rac GTPase-activating protein 1 (Homo sapiens), sequence (Q9H0H5 whole entry, looked up): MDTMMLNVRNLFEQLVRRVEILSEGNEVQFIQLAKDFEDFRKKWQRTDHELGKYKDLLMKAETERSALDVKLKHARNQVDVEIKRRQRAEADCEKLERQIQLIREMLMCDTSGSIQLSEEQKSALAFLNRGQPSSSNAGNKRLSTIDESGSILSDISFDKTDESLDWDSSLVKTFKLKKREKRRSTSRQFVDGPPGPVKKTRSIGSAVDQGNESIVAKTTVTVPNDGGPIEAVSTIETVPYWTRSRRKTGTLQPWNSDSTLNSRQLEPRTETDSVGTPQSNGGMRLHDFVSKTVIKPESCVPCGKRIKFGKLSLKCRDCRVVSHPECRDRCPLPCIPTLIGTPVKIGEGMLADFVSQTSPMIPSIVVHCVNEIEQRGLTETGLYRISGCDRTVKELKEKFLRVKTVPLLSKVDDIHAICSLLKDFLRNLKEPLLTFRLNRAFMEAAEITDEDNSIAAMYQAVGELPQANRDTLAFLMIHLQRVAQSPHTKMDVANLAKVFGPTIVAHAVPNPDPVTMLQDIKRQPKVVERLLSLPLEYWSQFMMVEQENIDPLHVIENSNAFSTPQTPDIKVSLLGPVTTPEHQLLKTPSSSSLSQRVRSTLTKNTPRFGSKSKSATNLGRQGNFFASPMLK

inhibition, inactive:
O=C1c2ccccc2NC(c2ccccn2)N1c1ccccc1F (configuration not stated) 6.7%
O=C(NC1CCCCC1)c1cc(S(=O)(=O)N2CCCC2)ccc1Cl 9.3%
CCOC(=O)COc1nc(OC)nc(N2CCOCC2)n1 13%
Nc1ccc2nc(C(F)(F)F)[nH]c2c1 7.12%
Nc1cccc(-c2nc3ccccc3[nH]2)c1 8.22%
Nc1ccc2nc(-c3cccc(-c4nc5ccc(N)cc5[nH]4)c3)[nH]c2c1 25.9%
Nc1ccc(-c2nc3ccccc3[nH]2)cc1 8.27%
O=C(OCC(=O)N1CCN(C(=O)c2ccco2)CC1)c1sc2cc(F)ccc2c1Cl 3.78%
COC(=O)c1ccc(C(=O)OC)c(NC(=O)CN(C)Cc2cccc(Cl)c2Cl)c1 5.99%
Cc1nc2cc3nc(C)sc3cc2s1 10.8%
O=C(Cc1ccc(Cl)cc1)N/N=C/c1cccc(O)c1 -4.31%
O=C(Cc1ccc(Cl)cc1)N/N=C/c1ccccc1 3.03%
O=C(CCc1ccc(O)cc1)NN=Cc1ccc2c(c1)OCO2 28.7%
COc1ccc(CCC(=O)N/N=C/c2ccc3c(c2)OCO3)cc1 4.06%
O=C(CCC(=O)OCc1ccc([N+](=O)[O-])cc1)Nc1ccc(F)cc1 4.88%
O=C(CC(c1ccccc1)c1ccccc1O)NCCN1CCOCC1 (configuration not stated) -6.2%
Nc1ccccc1-n1c(=O)n(Cc2ccccc2F)c(=O)c2[nH]cnc21 3.12%
C=CCn1c(SCc2cc(=O)n3cc(C)ccc3n2)nnc1-c1cccc(C)c1 8.24%
CSCC[C@H](NC(=O)OC(C)(C)C)C(=O)N1CCC(C(=O)NCC(=O)Nc2ccc(C)cc2)CC1 -4.04%
COCCNC(=O)c1ccc(-c2csc(C)n2)cc1 3.59%
C[C@@H]1CN([C@H](C)CO)C(=O)c2cc(Br)cnc2O[C@@H]1CN(C)C(=O)C1CCOCC1 8.56%
CNc1nnc(-c2ccncc2)s1 6.68%
CNc1nnc(-c2cccc(N(C)C)c2)s1 4.36%
Cc1cc(OCC(=O)NCC2CCC(C(=O)O)CC2)c2c(C)c(Cc3ccccc3)c(=O)oc2c1 (configuration not stated) 1.13%
CCCc1cc(=O)[nH]c(SCC(=O)NC)n1 2.55%
CCCCNC(=O)c1ccc(CS(=O)(=O)c2ccc(OC)cc2)o1 -10.9%
CCOc1ccc(S(=O)(=O)Nc2ccc(C(=O)NCC(c3ccc(OC)cc3)N3CCOCC3)cc2)cc1 (configuration not stated) 5.24%
COc1ccc(CN2CCC(=O)N(CCO)CC2)cc1OC 7.88%
O=C(c1ccco1)N1CCN(Cc2cn[nH]c2-c2ccc(F)cc2F)CC1 -5.62%
Cn1c(=O)[nH]c(Nc2ccc(F)cc2)c([N+](=O)[O-])c1=O 8.12%
Cn1c(=O)[nH]c(Nc2ccccc2)c([N+](=O)[O-])c1=O 5.65%
Cc1ccc(C(=O)NCCCNC(=O)c2ccco2)cc1 4.3%
CN(CC(=O)Nc1c(Cl)cccc1Cl)C(=O)C1CCN(C(=O)Nc2ccccc2)CC1 -1.59%
COc1ccccc1CCC(=O)OCC(=O)Nc1ccc(C(N)=O)cc1 -2.01%
Cc1ccc(S(=O)(=O)N2CCCCC2)cc1NC(=O)CSc1nc(N)cc(=O)[nH]1 4.78%
COC(=O)c1c(N)sc(C(=O)N2CCOCC2)c1C 8.37%
Cc1c(-c2ccccc2)sc(Br)c1C(=O)N1CCOCC1 2.64%
Cc1ccc(N(C(C)C(=O)O)S(=O)(=O)c2cccnc2)cc1 (configuration not stated) 4.39%
O=C1ON=C(c2ccccc2)/C1=C\c1ccco1 19.1%
O=C1ON=C(c2ccccc2)/C1=C/c1ccc(-c2ccccc2[N+](=O)[O-])o1 7.69%
COc1cc([N+](=O)[O-])ccc1-c1ccc(/C=C2\C(=O)ON=C2c2ccccc2)o1 25%
O=C1ON=C(c2ccccc2)/C1=C/c1cccnc1 3.82%
CN(C)/C=C1\C(=O)ON=C1c1ccccc1 11.7%
COc1ccc(/C=C2\C(=O)ON=C2c2ccccc2)cc1 24.6%
Cc1ccc(C2=NOC(=O)/C2=C\C=C\c2ccccc2)cc1 6.67%
Cc1ccc(C2=NOC(=O)/C2=C\c2ccccc2)cc1 8.59%
Cc1ccc(CNS(=O)(=O)NCc2ccc(Cl)cc2)cc1 0.28%
COc1ccc(N2CCN(C(=O)COC(=O)CCS(=O)(=O)c3ccc(C)cc3)CC2)cc1 20.8%
O=S(=O)(c1ccc2ccccc2c1)N1CCNCC1 11.3%
COc1ccc(CNC(=O)CN(C(=O)CCC(=O)Nc2ccccn2)c2cccc(C)c2C)cc1 6.1%
CCc1nnc(NC(=O)CSc2nnc3ncccn23)s1 4.86%
CC(=O)Nc1cccc(NC(=O)CSc2n[nH]c(-c3ccccc3)n2)c1 2.62%
O=[N+]([O-])c1ccccc1S(=O)(=O)N1CCCc2ccccc21 -4.93%
COc1c(-c2ccc(O)cc2)oc2cc(O)cc(O)c2c1=O 8.09%
COc1ccc(-c2coc3cc(O)ccc3c2=O)cc1 -1.73%
COc1ccc(-c2oc3cc(O)c(OC)c(O)c3c(=O)c2OC)cc1O 26.4%
O=c1cc(O)c2ccc(O)cc2o1 11.2%
O=c1c(O)c(-c2ccc(O)c(O)c2)oc2cc(O)cc(O)c12 24.2%
O=c1c(O)c(-c2cc(O)c(O)c(O)c2)oc2cc(O)cc(O)c12 -51.5%
O=c1c(O)c(-c2ccccc2)oc2cc(O)cc(O)c12 9.81%
O=c1c(-c2ccc(F)cc2)coc2cc(O)ccc12 2.56%
CC1(C)CC(=O)C(N=Nc2ccc3ncsc3c2)=C(O)C1 9.23%
Cc1cc(C)c(/C([O-])=C(/C(=S)Nc2ccc(SC(F)F)cc2)[n+]2ccccc2)cc1C -14.3%
Cc1cc(C(=O)N2CCCC(N3CCN(c4cccc(Cl)c4)CC3)C2)n(C)n1 (configuration not stated) 9.25%
O=C(COc1ccccc1)N[C@@H]1c2ccccc2CC[C@@H]1OCc1ccccc1 3.68%
CCN(C(=S)NC(=O)c1ccco1)c1cccc2ccccc12 15.5%
N/C(Cc1ccc(Cl)cc1Cl)=N\OC(=O)Cc1cccs1 6.38%
O=C(COc1ccc(-c2nnco2)cc1)NC1CCS(=O)(=O)C1 (configuration not stated) 2.22%
Cn1c(SCC(=O)N2CCc3ccccc3C2)nnc1-c1cccs1 -0.2%
COc1cccc(/C=C2\CCc3ccccc3C2=O)c1 7.06%
COc1cc(C=C2C(=O)c3ccccc3C2=O)ccc1O 15.4%
COc1cc(/C=C2\CCc3ccccc3C2=O)cc(OC)c1OC 4.54%
COc1cc(/C=C2/CCc3ccccc3C2=O)cc(OC)c1OC 4.12%
COc1ccc(/C=C2\CCc3ccccc3C2=O)cc1O 12.2%
COc1cc(C=C2C(=O)c3ccccc3C2=O)cc(OC)c1 5.79%
Cc1nc(NCC(c2ccccc2)N(C)C)c2c(C)c(C)sc2n1 (configuration not stated) 7.93%
C=CCNC(=O)CN1CCN(Cc2ccc3c(c2)OCO3)CC1 6.33%
O=C(NNc1ccccc1[N+](=O)[O-])NC1CCCCC1 2.65%
Cc1ccc(NC(=O)CCn2c(=O)c3cccn3c3ccccc32)cc1C 7.75%
CN(CC(=O)Nc1ccccc1N1CCCC1)S(=O)(=O)c1ccc(F)cc1 3.64%
CCOC(=O)NNC(=O)c1[nH]c2ccc(Br)cc2c1-c1ccccc1 9.63%
O=C(O)c1cccc(Nc2nc(C(F)(F)F)nc3ccccc23)c1 2.84%
OCCN(CCO)c1cc2c3ccccc3ccc2c2ccccc12 16%
OCCN(CCO)c1ccc(C(c2ccccc2Cl)c2ccc(N(CCO)CCO)cc2Cl)c(Cl)c1 4.93%
CC(Oc1cc2oc(=O)c3c(c2cc1Cl)CCCC3)C(=O)NCCN1CCOCC1 (configuration not stated) 11.2%
CCC(C)c1ccc(NC(=S)NCCn2cc(Cl)cn2)cc1 (configuration not stated) 10.6%
CC1Cc2ccccc2N1C(=S)Nc1ccc(S(N)(=O)=O)cc1 (configuration not stated) 10.7%
CC(NCc1ccc(S(N)(=O)=O)cc1)C(=O)N1CCc2ccccc21 (configuration not stated) 16.2%
CCOC(=O)N1CCN(c2c(N3CCN(c4ccc(F)cc4)CC3)c(=O)c2=O)CC1 6.14%
O=C(CCCn1c(=S)[nH]c2cc3c(cc2c1=O)OCO3)NCCc1ccccc1Cl 9.48%
Nc1ccc(Nc2ccncc2[N+](=O)[O-])cc1 8.85%
Clc1ccc(Nc2nc(-c3ccncc3)cs2)cc1 9.41%
Cc1ccc(Nc2nc(-c3ccncc3)cs2)cc1 8.27%
Nc1ccc(C(=O)Nc2ccc(Nc3ccncc3)cc2)cc1 5.48%
CSc1cc(/C=N/O)c(SC)s1 3.21%
CCCn1c2ccccc2c2cnn(CC(=O)N3CCN(C4CCCCC4)CC3)c(=O)c21 10.4%
O=C(O)c1cc([N+](=O)[O-])cc([N+](=O)[O-])c1N1CCN(c2cccc(C(F)(F)F)c2)CC1 -6.28%
